26 molecules from PubChem BioAssay AID449762 (Southern Research Specialized Biocontainment Screening …, 2010) can be followed below.

The whole screen tested about 330,000 compounds, of which about 1,900 (0.58%) were called active. Not shown: some 4% with an inconclusive outcome. Not all results are given here. Potency and affinity values are given separately. Unmarked numbers belong to inactive results. Cut-off read from the data, not from the text of the source: inconclusive = inhibition above about 70% without an active follow-up result; inactive = below that.

The assay in a line: M. tuberculosis growth inhibition, HTS (AID 449762).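 Note: bacterial growth assessed after seven days of incubation.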 Conditions: M. tuberculosis H37Rv growth inhibition, 7H9 media; at 25 µM; stronger effect = higher value.
A word on the inhibition: it is the change of the read-out against control, counted positive when it falls. Turning to `CC1=NN(C(=O)c2ccc(Cl)cc2)C(O)(c2ccccc2)C1` (stereo unspecified), the inhibition is 28%.
With `CC1=NN(C(=O)c2ccccc2)C(O)(c2ccc(Br)cc2)C1` (stereo unspecified), the inhibition was -3.64%.
For `Cc1cccc(NC(=O)CNC(=O)c2sc3ccccc3c2Cl)n1`, the inhibition is -2.76%.
To `COc1ccc([C@@H]2CC=C(C(=O)O)[C@H](c3ccc(C(C)(C)C)cc3)N2S(=O)(=O)c2ccc(C)cc2)cc1OC` belongs 4.96%; to `CCS(=O)(=O)c1ccc2c(c1)N(S(C)(=O)=O)CC(C(=O)NC1CC1)O2` (stereo unspecified), 0.09%.
To `On1c(-c2ccccc2)nc2ccccc21` belongs 9.54%; to `O=C(O)Cn1c(=O)c(-c2ccccc2)nc2ccccc21`, -12.6%; to `N#Cc1ccccc1S(=O)(=O)N1CCN(CC(O)COc2ccccc2F)CC1` (stereo unspecified), 3.84%.
As for `N=C1C(c2ccccc2)=C(O)CN1c1cccc2ccccc12`, the inhibition was -2.85%.
In the case of `CCOc1ccc(/C=C2\SC(=S)N(N3C(=O)C4CC4C3=O)C2=O)cc1` (stereo unspecified), the inhibition is -8.07%.
`CCc1ccc(NC(=S)Nc2ccc3cn[nH]c3c2)cc1`: the inhibition is 32%.
For the molecule `CCNC(=S)Nc1ccc2cn[nH]c2c1`, the inhibition is -5.21%.
To `CCCCn1cnc2c(oc3ccccc32)c1=O` belongs -0.57%; to `Nc1nn(S(=O)(=O)c2ccccc2)cc1-c1cccc([N+](=O)[O-])c1`, 1.89%; to `CN(C)[C@@H]1C(=O)C(C(N)=O)=C(O)[C@@]2(O)C(=O)C3=C(O)c4c(O)ccc(Cl)c4[C@@](C)(O)[C@H]3C[C@@H]12`, 5.01%.
To `CCOc1ccc(NC(=O)CCC(=O)Oc2ccc(C)cc2)cc1` belongs -3.3%.
As for `O=C(COC(=O)Cc1ccsc1)Nc1ccccc1`, the inhibition is -4.1%.
For the molecule `C=CCNC(=S)NNC(=O)c1csc(CC)c1`, the inhibition is -5.45%.
Turning to `Cc1ccc(NC(=O)C(C)N=C2NS(=O)(=O)c3ccccc32)cc1F` (stereo unspecified), the inhibition is 11%.
Take `CC(=O)N1CCN(c2ccc([N+](=O)[O-])cc2)CC1`: the inhibition is -5.3%.
Turning to `CC(=O)N1CCN(c2ccc([N+](=O)[O-])c(-n3nc(C)cc3C)c2)CC1`, the inhibition was 1.6%.
To `CCOc1ccccc1OCC(=O)OCC(=O)c1c(N)n(CC(C)C)c(=O)n(C)c1=O` belongs 0.88%; to `CC(=O)OCC(=O)C1CCC2C3CC=C4CC(O)CCC4(C)C3CCC12C` (stereo unspecified), -10.9%.
Regarding `CN(Cc1cccc(Cl)c1Cl)C(=O)c1cccc(S(=O)(=O)N2CCN(Cc3ccccc3)CC2)c1`, the inhibition was -12.3%.
As for `COc1cc(-c2c(C#N)c(=O)[nH]c3c2c(C)nn3-c2ccccc2)ccc1O`, the inhibition was 51.3%.
As to `Cc1nn(-c2ccc(F)cc2)c2nc(N)c(C#N)c(-c3ccc(O)c(O)c3)c12`, the inhibition was 1.53%.
